Measured values reported in PubChem BioAssay (NCATS).
Records with an inconclusive call do not appear. A call without a number means that no potency is given here. Activity calls are given as the source filed them. The call rests on the fitted dose curve; in most records, active means well fitted curve in the direction sought with a large enough effect; inconclusive means small, poorly fitted or top-dose-only effect, or another doubt; inactive means no such curve, though single readings can be large; an effect the other way counts as inactive or inconclusive.

Key:
[1] = biological target: Calcium and integrin-binding protein 1 (Homo sapiens) (UniProt Q99828); experiment: Primary qHTS for Identification of Calcium Integrin Binding Protein 1 (CIB1) Competitor (AID 1508620);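 further: GST tagged CIB1 binding a fluorescein labelled alphaIIb integrin peptide tracer; top concentration of the series differs between compounds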
Summary of the method: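 Fluorescence polarization competition: CIB1-GST (1 uM final) preincubated with compound 15 min at room temperature, then FITC-labeled alphaIIb peptide (100 nM final) added for another 15 min. Polarization read at Ex 480/Em 540.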

[2] = Primary qHTS for inhibitors of nuclear receptor binding SET domain protein 2 (NSD2) in an isogenic RCH-ACV NSD2 p.E1099K mutant (9B) (AID 1645876); further: nearly all actives have a fitted effect of over 70% in size; further: potency means the concentration at half of the fitted maximal effect
[3] = Primary qHTS for inhibitors of nuclear receptor binding SET domain protein 2 (NSD2) in an RCH-ACV wild type WT cells (2C) (AID 1645877); further: nearly all actives have a fitted effect of over 70% in size; further: potency means the concentration at half of the fitted maximal effect
[4] = biological target: Catechol O-methyltransferase (Homo sapiens) (UniProt P21964); experiment: Confirmatory Screen for Target Class Profiling of Small Molecule Inhibitors of Methyltransferases (AID 1745852); conditions: MTase-Glo luminescence, SAH detection, recombinant enzyme; measured here: COMT max response; stronger effect = lower value
Sequence of Catechol O-methyltransferase (Homo sapiens) (P21964 whole entry, looked up): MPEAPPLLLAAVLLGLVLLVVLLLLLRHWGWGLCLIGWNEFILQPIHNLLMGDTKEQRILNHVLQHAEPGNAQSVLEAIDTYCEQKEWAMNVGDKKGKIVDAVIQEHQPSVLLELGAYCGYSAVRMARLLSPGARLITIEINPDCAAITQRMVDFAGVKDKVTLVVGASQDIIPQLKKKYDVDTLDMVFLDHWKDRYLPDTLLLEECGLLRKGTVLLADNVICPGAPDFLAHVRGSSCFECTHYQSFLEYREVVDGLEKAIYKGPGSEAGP

Sequence of Calcium and integrin-binding protein 1 (Homo sapiens) (Q99828 whole entry, looked up): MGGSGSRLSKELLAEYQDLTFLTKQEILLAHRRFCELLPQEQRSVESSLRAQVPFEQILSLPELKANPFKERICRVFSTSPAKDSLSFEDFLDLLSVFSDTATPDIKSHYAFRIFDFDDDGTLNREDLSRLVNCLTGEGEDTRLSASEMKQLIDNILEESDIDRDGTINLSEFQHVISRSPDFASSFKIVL

## Oc1ccc(CNc2ccccc2F)c2cccnc12
[1]
  Potency: inactive
[2]
  Potency: 12.9 µM (active)
[3]
  Potency: 4.09 µM (active)
[4]
  activity: -81.9%

## CC(O)(CC(=O)O)CC(=O)OCc1ccc(O[C@@H]2O[C@H](CO)[C@@H](O)[C@H](O)[C@H]2O)cc1 (stereo not given in full)
[1]
  Potency: inactive
[2]
  Potency: inactive
[3]
  Potency: inactive
[4]
  activity: -58.1%

## CC/C=C\CCO[C@@H]1O[C@H](CO)[C@@H](O)[C@H](O)[C@H]1O
[1]
  Potency: inactive
[2]
  Potency: inactive
[3]
  Potency: inactive
[4]
  activity: -74.1%

## CC(CO)C1CCC2(C)CC3C(CO)CC(O)C3C(C)(O)C/C=C/12 (stereo not given)
[1]
  Potency: inactive
[2]
  Potency: inactive
[3]
  Potency: inactive

## COc1cc(/C=C/CO)cc(OC)c1O[C@@H]1O[C@H](CO[C@@H]2O[C@H](CO)[C@@H](O)[C@H](O)[C@H]2O)[C@@H](O)[C@H](O)[C@H]1O
[1]
  Potency: inactive
[2]
  Potency: inactive
[3]
  Potency: inactive

## CCC(=O)O[C@H]1C(C)(C)[C@H]([C@@H](O)C(=O)OC)[C@]2(C)C(=O)[C@@]1(O)[C@H]1O[C@]13C1CC(=O)O[C@@H](c4ccoc4)[C@]1(C)CCC32 (stereo not given in full)
[1]
  Potency: inactive
[2]
  Potency: inactive
[3]
  Potency: inactive

## CC1(C)CC[C@]2(C(=O)O[C@@H]3O[C@H](CO[C@@H]4O[C@H](CO)[C@@H](O)[C@H](O)[C@H]4O[C@@H]4O[C@H](CO)[C@H](O)[C@H](O)[C@H]4O)[C@@H](O)[C@H](O[C@@H]4O[C@H](CO)[C@@H](O)[C@H](O)[C@H]4O)[C@H]3O)CC[C@]3(C)C(=CCC4[C@@]5(C)CC[C@H](O[C@@H]6OC[C@@H](O)[C@H](O)[C@H]6O)[C@@](C)(C(=O)O)C5CC[C@]43C)[C@@H]2C1 (stereo not given in full)
[1]
  activity change, negative = inhibition: 0.475% [at 12.4 µM] (inactive)
[2]
  activity change, negative = viability loss: -8.77% [at 9.23 µM] (inactive)
[3]
  activity change, negative = cell killing: -8.76% [at 9.23 µM] (inactive)

## CC1=CC(=O)CC(C)(C)C1CCC(C)O[C@@H]1O[C@H](CO[C@@H]2OC[C@@H](O)[C@H](O)[C@H]2O)[C@@H](O)[C@H](O)[C@H]1O (stereo not given in full)
[1]
  Potency: inactive
[2]
  Potency: inactive
[3]
  Potency: inactive
[4]
  activity: -54.5%

## CC(=O)OC/C=C(\C)C(CC1C(C)=C(OC(C)=O)C(=O)C2C(C)(C)C(O)CCC12C)OC(C)=O (stereo not given)
[1]
  Potency: inactive
[2]
  Potency: inactive
[3]
  Potency: inactive
[4]
  activity: -67.8%

## Cc1cc(=O)oc2c(C=O)c(O)ccc12
[1]
  Potency: inactive
[2]
  Potency: 18.3 µM (active)
[3]
  Potency: 16.3 µM (active)
[4]
  activity: -6.39%

## CC(=O)OC1C[C@@]2(C)[C@@H](CC[C@@H](C)[C@]23Cc2c(O)cc4c(c2O3)CNC4=O)C(C)(C)[C@@H]1O (stereo not given in full)
[1]
  Potency: inactive
[2]
  Potency: inactive
[3]
  Potency: inactive

## COc1ccc(CCO[C@@H]2O[C@H](CO[C@@H]3OC[C@H](O)[C@H](O)[C@H]3O)[C@@H](O)[C@H](O)[C@H]2O)cc1
[1]
  Potency: inactive
[2]
  Potency: inactive
[3]
  Potency: inactive
[4]
  activity: -55.1%

## CC1(C)CCC[C@@]2(C)C1[C@H](OC(=O)/C=C/C=C/C(=O)O)C=C1COC(=O)[C@@]12O (stereo not given in full)
[1]
  Potency: inactive
[2]
  Potency: inactive
[3]
  Potency: inactive

## CC1=C(CCC(C)O[C@@H]2O[C@H](CO)[C@@H](O)[C@H](O)[C@H]2O)C(C)(C)CCC1=O (stereo not given in full)
[1]
  Potency: inactive
[2]
  Potency: inactive
[3]
  Potency: inactive
[4]
  activity: -64%

## C=C[C@H]1[C@H](O[C@@H]2O[C@H](CO)[C@@H](O)[C@H](O)[C@H]2O)OC=C(C(=O)OC)[C@H]1C/C=C(/C=O)[C@@H]1C(C(=O)OC)=CO[C@@H](O[C@@H]2O[C@H](CO)[C@@H](O)[C@H](O)[C@H]2O)[C@@H]1C=C
[1]
  Potency: inactive
[2]
  Potency: inactive
[3]
  Potency: inactive
[4]
  activity: -65.2%

## C[C@@H]1C[C@@H]2O[C@H]2/C=C\C=C\C(=O)Cc2c(Cl)c(O)cc(O)c2C(=O)O1
[1]
  Potency: inactive
[2]
  Potency: 1.01 µM (active)
[3]
  Potency: 0.45 µM (active)

## C/C=C/c1cc(OC)c2c(c1)[C@@H](C)[C@@H](c1ccc(O)c(OC)c1)O2
[1]
  Potency: inactive
[2]
  Potency: 8.98 µM (active)
[3]
  Potency: 14.2 µM (active)
[4]
  activity: -61.3%

## CC1CCC2(CO)C(C(=O)O)=CCCC2C1(C)CCc1ccoc1 (stereo not given)
[1]
  Potency: inactive
[2]
  Potency: inactive
[3]
  Potency: inactive
[4]
  activity: -92.5%

## CC1(C)[C@@H](O)CC[C@]2(C)[C@H]3CC=C4[C@@H]5C[C@](C)(C(=O)O)CC[C@]5(C)CC[C@@]4(C)[C@]3(C)CC[C@@H]12
[1]
  Potency: inactive
[2]
  Potency: inactive
[3]
  Potency: inactive
[4]
  activity: -16.8%

## CO[C@H]1O[C@@H]2O[C@]3(C)CC[C@H]4[C@H](C)CC[C@@H]([C@H]1C)[C@@]24OO3
[1]
  Potency: inactive
[3]
  Potency: 7.28 µM (active)

## C/C(=C/CO)CC[C@@H]1[C@@](C)(O)CCC2C(C)(C)CCC[C@]21C (stereo not given in full)
[1]
  Potency: inactive
[3]
  Potency: inactive

## COc1cc2c(c(OC)c1CC=C(C)C)C[C@H](c1ccc(O)cc1O)CO2
[1]
  Potency: inactive
[3]
  Potency: inactive
